Source: PubChem BioAssay (The Scripps Research Institute Molecular Screening Center)
pPAFAH inh: pPAFAH (human) enzyme inhibition; inhibition, % at 3.39 µM; recombinant pPAFAH, FP-rhodamine probe fluorescence polarization; AID 463082; Q13093; 330,000 compounds, 1.5% hits;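 active = inhibition above the mean inhibition across the screen plus 3 SD, cut at about 25% in these data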;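 also: inhibitors block binding of the rhodamine activity-based probe so polarization drops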
PAFAH1B2 inh: blocks human PAF acetylhydrolase 1b catalytic subunit 2; P68402; recombinant PAFAH1B2, FP-rhodamine activity probe, fluorescence polarization; inhibition, % at 3.39 µM; 340,000 compounds, 1.2% hits; AID 492953;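 active = inhibition above the mean of all tested compounds plus 3 SD, cut at about 24% in these data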
Target sequence (P68402 whole entry, looked up): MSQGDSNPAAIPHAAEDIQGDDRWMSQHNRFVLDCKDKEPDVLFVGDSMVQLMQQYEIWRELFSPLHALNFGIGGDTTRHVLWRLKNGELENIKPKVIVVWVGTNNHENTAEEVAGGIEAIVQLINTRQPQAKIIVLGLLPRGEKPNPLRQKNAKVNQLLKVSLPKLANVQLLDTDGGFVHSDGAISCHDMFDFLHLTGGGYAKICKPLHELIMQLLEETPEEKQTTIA
PAFAH2 inh: inhibitors of human PAFAH2 | 340,000 compounds, 0.99% hits | inhibition, % at 3.39 µM | recombinant PAFAH2, FP-rhodamine activity probe, fluorescence polarization;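 active = inhibition above the mean over all tested compounds plus 3 SD, cut at about 30% in these data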;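 also: inhibitors block probe labeling of enzyme so polarization drops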
PME-1 inh: blocks human protein phosphatase methylesterase 1; inhibition, % at 5.9 µM; 320,000 compounds, 0.53% hits; Q9Y570; recombinant PME-1, FP-Rh probe fluorescence polarization;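 active = inhibition above the campaign mean of all compounds plus 3 SD, cut at about 26% in these data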;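 also: competitive labeling of PME-1 active site by serine hydrolase directed probe; inhibitors block probe labeling so polarization falls and inhibition rises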
Target sequence (Q9Y570 whole entry, looked up): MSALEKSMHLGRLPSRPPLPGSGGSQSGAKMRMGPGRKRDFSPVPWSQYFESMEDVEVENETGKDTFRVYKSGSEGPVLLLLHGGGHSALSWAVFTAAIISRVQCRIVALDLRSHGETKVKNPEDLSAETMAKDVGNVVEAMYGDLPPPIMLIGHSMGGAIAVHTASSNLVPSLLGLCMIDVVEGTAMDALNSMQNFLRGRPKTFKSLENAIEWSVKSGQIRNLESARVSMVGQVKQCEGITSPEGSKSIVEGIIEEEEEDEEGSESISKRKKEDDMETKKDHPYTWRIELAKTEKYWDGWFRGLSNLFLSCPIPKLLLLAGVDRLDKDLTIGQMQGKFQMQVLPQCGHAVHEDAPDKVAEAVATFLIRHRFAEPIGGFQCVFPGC
Fam108B counter: counter-screen for RBBP9 inhibitors: inhibitors of mouse Fam108B. recombinant Fam108B, FP-Rh probe fluorescence polarization. inhibition, % at 9.51 µM. 300,000 compounds, 0.33% hits;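 active = inhibition above the screen mean inhibition plus 3 SD, computed separately per campaign, cut at about 18% in these data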;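 also: inhibitors lower polarization as less probe binds the enzyme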
PAFAH1B3 FP inh: inhibitors of human PAFAH1B3; Q15102; recombinant PAFAH1B3, FP-rhodamine probe, fluorescence polarization; inhibition, % at 3.39 µM; 340,000 compounds, 0.28% hits; AID 492972;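 active = inhibition above the screen-wide average of all tested compounds plus 3 SD, cut at about 25% in these data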
pPAFAH FP conf: confirmation of human plasma PAF acetylhydrolase (pPAFAH) inhibitors; shares compounds with pPAFAH inh; recombinant pPAFAH, FP-Rh probe fluorescence polarization; inhibition, % at 3.39 µM; 2,300 compounds, 72% hits; AID 463230;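 active = mean inhibition of the triplicate above the hit cutoff set for the earlier primary screen, cut at about 25% in these data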
A number is an active result; i = inactive; nt = not tested or not shown. Compounds with a hit are over-represented: about 2.9% of the library has one in this group of screens.

SMILES	pPAFAH inh	PAFAH1B2 inh	PAFAH2 inh	PME-1 inh	Fam108B counter	PAFAH1B3 FP inh	pPAFAH FP conf
N#Cc1cc2c(=O)n3ccccc3nc2n(Cc2ccco2)c1=NC(=O)c1ccco1	37	i	i	i	i	i	i
Cc1cc2nc3c(=O)[nH]c(=S)[nH]c3nc2cc1NC(=O)C(F)(F)F	79	i	i	i	i	i	i
CN(CC(=O)Nc1ccccc1C(F)(F)F)C(=O)c1cc(-c2cccs2)nn1-c1ccccc1	i	i	i	i	i	i	nt
CCOCCCNC(=O)c1ccc(NC(=O)C2=CSCCO2)cc1	i	i	i	i	i	i	nt
O=[N+]([O-])c1cc(-c2ccc(/C=N/c3nc4ccccn4c3-c3ccco3)o2)ccc1Cl	35	i	i	i	i	i	i
Cc1ccc(NC(=O)CSc2nnc(-c3ccco3)c(-c3ccco3)n2)cc1	48	i	i	i	i	i	29
CC(C)(C)c1ccc(C(=O)Nc2cccc3ncccc23)cc1	i	i	i	i	i	i	nt
CC(C)(C)c1ccc(O)c(N=Cc2cc3c(cc2[N+](=O)[O-])OCO3)c1	41	i	i	i	i	i	i
O=C(COC(=O)C1=COCCO1)Nc1ccccc1Oc1ccccc1	i	i	i	i	i	i	nt
O=C(Nc1nc(-c2cccs2)c(-c2cccs2)s1)C1(c2ccccc2)CC1	i	i	i	i	i	i	nt
Cc1cccc(NC(=S)NC2CC3CCCC(C2)N3Cc2cccs2)c1C (stereo not given)	i	i	i	i	i	i	nt
CC(=O)NC(c1ccccc1)c1cc(Cl)c2cccnc2c1O (stereo not given)	i	i	i	i	i	i	nt
Cc1ccccc1NC(=O)CSc1nnc(-c2ccco2)c(-c2ccco2)n1	45	i	i	i	i	i	i
O=C(CSc1nccc(-c2cccs2)n1)Nc1ccc(Cl)cc1	i	i	i	i	i	i	nt
CN(CC(=O)Nc1cccc(F)c1)C(=O)c1ccccc1CCc1ccccc1	i	i	i	i	i	i	nt
CCCCN(CCCC)C(=O)c1ccccc1NC(=O)CN1C(=O)c2ccccc2C1=O	i	i	i	i	i	i	nt
CCSC1=N/C(=C\c2ccc(-c3ccccc3[N+](=O)[O-])o2)C(=O)S1	i	i	i	i	i	i	nt
O=[N+]([O-])c1cc(Br)cc(C=Nc2ccc3c(c2)OCO3)c1O	41	i	i	i	i	i	52
CCOC(=O)C(C(C)=O)c1c(Br)c(O)c(O)c2c(C(=O)c3ccc(C)cc3)coc12 (stereo not given)	47	i	i	i	i	i	35
COc1cc(CNc2ccc(O)cc2)cc(Br)c1OCc1ccccc1	35	i	i	i	i	i	i
COc1cccc(CN2CCN(CC#Cc3ccccc3)CC2CCO)c1 (stereo not given)	nt	i	i	nt	nt	i	nt
COc1ccc(C(=O)OCC(=O)N2CCOCC2)cc1S(=O)(=O)N1CCOCC1	i	i	i	i	nt	i	nt
Cc1cc(C)n2c(SCC(=O)N(CC(C)C)c3c(N)n(CC(C)C)c(=O)[nH]c3=O)nnc2n1	i	i	i	i	i	i	nt
C=CCSc1nnc(NC(=O)C2CC(=O)N(c3ccc4c(c3)OCCO4)C2)s1 (stereo not given)	i	i	i	nt	nt	i	nt
CN(C)c1ccnc(-n2cccc2/C=N/OCc2ccccc2)c1C#N	i	i	i	i	i	i	nt
SMILES	pPAFAH inh	PAFAH1B2 inh	PAFAH2 inh	PME-1 inh	Fam108B counter	PAFAH1B3 FP inh	pPAFAH FP conf
Cc1ccc(NS(=O)(=O)c2ccc(Cl)c(N=Nc3c(O)[nH]c(=O)[nH]c3=O)c2)cc1Cl	89	i	41	nt	nt	26	89
O=C(Nc1ccc(Br)c2ccccc12)c1ccc2ccccc2c1O	36	i	48	i	39	i	52
O=C1/C(=C/c2ccco2)Oc2c1ccc(O)c2CN1CCCCC1	37	i	i	i	i	i	i
CC(C)(C)C(=O)NC(Nc1cccc2cccnc12)C(Cl)(Cl)Cl (stereo not given)	i	i	i	i	i	i	nt
Cc1cc([N+](=O)[O-])ccc1Nc1nc2ccccc2n2cnnc12	37	i	i	i	i	i	i
COc1ccc(-n2sc3ccc(F)cc3c2=O)cc1	i	i	i	i	nt	i	nt
COCCNC(=O)C1CC(c2cccc(F)c2)=NO1 (stereo not given)	i	i	i	i	i	i	nt
Cc1cc(N2CCCC2)ccc1NC(=O)CN1C(=O)NC2(CCCCC2)C1=O	i	i	i	i	i	i	nt
CCOC(=O)Cc1cc(=O)n(-c2nc3ccccc3s2)[nH]1	41	i	31	i	i	i	i
O=C(Nc1nc2ccsc2c(=O)s1)C1CCC1	36	nt	nt	i	i	nt	i
CCCCn1c(=O)[nH]c(=O)c2c1nc(-c1ccc(-c3ccccc3Br)o1)n2CC	i	i	i	i	i	i	nt
CCOC(=O)N1CCN(C(=O)c2csc3c2CCCCC3)CC1	i	i	i	i	i	i	nt
CCN(CC)CC(=O)NC1CCCc2c1cnn2-c1cc(F)cc(F)c1 (stereo not given)	i	i	i	i	i	i	nt
Cc1ccccc1N1C(=S)NC2c3ccccc3OC1(C)C2C(=O)N(C)C (stereo not given)	i	i	i	i	i	i	nt
COc1cccc(NC(=O)CSc2nnc(-c3ccco3)c(-c3ccco3)n2)c1	41	i	i	i	i	i	i
O=C1N/C(=N\S(=O)(=O)c2ccccc2)S/C1=C\c1cc([N+](=O)[O-])ccc1O	41	38	31	i	i	43	49
CC(=O)OCCNc1cc(SCc2ccco2)c2nonc2c1[N+](=O)[O-]	58	i	i	i	i	i	i
CCCCCC(=O)Cc1cc(O)cc2c1C(=O)Oc1cc(O)c(C(=O)O)c(CCCCC)c1O2	43	nt	nt	i	i	nt	59
CN1CCN(Cc2cc(=O)oc3cc4c(cc23)CCC4)CC1	37	i	i	i	i	i	i
CCOc1ccc(NC(=O)CSc2nc3[nH]ncc3c(=O)n2-c2ccccc2OC)cc1	40	i	i	i	i	i	i
CN1CCN(C(=O)c2cc3sc4ccccc4c3s2)CC1	52	nt	nt	i	i	nt	i
Cc1ccc2c(CC(=O)NCC3COc4ccccc4O3)coc2c1 (stereo not given)	37	i	i	i	i	i	i
Cc1cc(=O)[nH]c(SCC(=O)N2CC3(C)CC2CC(C)(C)C3)n1 (stereo not given)	i	i	i	nt	nt	i	nt
